Assay [1] in a line: qHTS assay to identify small molecule antagonists of the thyroid receptor (TR) signaling pathway - cell viability counter screen (AID 743064). Further: nearly all actives have a fitted effect of over 50% in size. Further: potency means the concentration at half of the fitted maximal effect. The method, boiled down:
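Plate GH3.TRE-Luc cells; incubate 4 h at 37 °C; add compound, then T3 to 1 nM final; incubate 23.5 h; add CellTiter-Fluor; incubate 30 min at 37 °C, 5% CO2; read fluorescence.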
(In general: In qHTS, concentration-response curves come from the screen itself.)

The subject of assay [2] is thyroid hormone receptor (rat, GH3 cells). The assay can be described thus: qHTS assay to identify small molecule agonists of the thyroid receptor (TR) signaling pathway (AID 743066; calls by dose curve).
The nature of assay [3]: qHTS assay to identify small molecule antagonists of the estrogen receptor alpha (ER-alpha) signaling pathway - cell viability counter screen (AID 743074; calls by dose curve;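 further: HEK293 cells carrying ER-alpha-UAS-bla reporter stimulated with 17beta-estradiol; nearly all actives have a fitted effect of over 45% in size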).
Assay [4] addresses Estrogen receptor (Homo sapiens) (UniProt P03372). The assay can be described thus: qHTS assay to identify small molecule agonists of the estrogen receptor alpha (ER-alpha) signaling pathway (AID 743075; calls by dose curve;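 further: HEK293 GripTite cells with ER-alpha and UAS-driven beta-lactamase reporter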).
Assay [5] shares this target. The assay can be described thus: qHTS assay to identify small molecule agonists of the estrogen receptor alpha (ER-alpha) signaling pathway using the BG1 cell line (AID 743079). Further: nearly all actives have a fitted effect of over 20% in size.
A short description of assay [6]: qHTS assay to identify small molecule antagonists of the estrogen receptor alpha (ER-alpha) signaling pathway using the BG1 cell line (AID 743080; calls by dose curve;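 further: BG1 cells stimulated with 17beta-estradiol alongside compound; series mostly up to about 70 µM; nearly all actives have a fitted effect of over 25% in size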). The method, boiled down: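 Endogenous full-length ER-alpha in BG1-Luc-4E2 cells drives a stably integrated 4×ERE luciferase gene; compounds were tested against 17beta-estradiol over 21.5 h, with luminescence and multiplexed viability fluorescence recorded.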

Another assay deals with Aromatase (Homo sapiens) (UniProt P11511). The assay can be described thus: qHTS assay to identify aromatase inhibitors (AID 743083). Further: series mostly up to about 70 µM; nearly all actives have a fitted effect of over 55% in size.
Aromatase (Homo sapiens), sequence (P11511 whole entry, looked up): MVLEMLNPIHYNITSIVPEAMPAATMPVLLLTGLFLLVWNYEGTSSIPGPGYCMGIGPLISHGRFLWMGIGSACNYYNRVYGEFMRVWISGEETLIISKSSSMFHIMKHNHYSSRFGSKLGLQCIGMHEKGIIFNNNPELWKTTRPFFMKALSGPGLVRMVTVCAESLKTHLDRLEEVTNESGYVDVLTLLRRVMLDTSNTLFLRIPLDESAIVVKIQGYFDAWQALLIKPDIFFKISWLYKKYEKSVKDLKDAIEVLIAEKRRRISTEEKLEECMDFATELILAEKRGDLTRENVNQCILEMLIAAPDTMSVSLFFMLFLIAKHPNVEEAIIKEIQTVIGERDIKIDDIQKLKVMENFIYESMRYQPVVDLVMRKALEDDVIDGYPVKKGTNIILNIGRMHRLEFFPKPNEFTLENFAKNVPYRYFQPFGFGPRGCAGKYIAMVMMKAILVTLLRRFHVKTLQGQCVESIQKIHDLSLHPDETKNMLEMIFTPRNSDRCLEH
Assay [7] in a line: qHTS assay to identify aromatase inhibitors - cell viability counter screen (AID 743084).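 Further: cells stimulated with testosterone during compound exposure; nearly all actives have a fitted effect of over 55% in size.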
The target in assay [8] is Aryl hydrocarbon receptor (Homo sapiens) (UniProt P35869). As to the kind of experiment: qHTS assay to identify small molecule that activate the aryl hydrocarbon receptor (AhR) signaling pathway (AID 743085). Further: nearly all actives have a fitted effect of over 15% in size. Further: potency means the concentration at half of the fitted maximal effect.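 On activation: HG2L7.5c1 human HepG2 liver cells with stably integrated DRE-driven firefly reporter; series mostly up to about 70 µM.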 In a few lines: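 Steps: seed HepG2-AhR-luc cells; allow 5 h at 37C; pin-transfer test compound or vehicle; incubate 24 h at 37C; add viability dye (30 min, 37C) and read fluorescence; add luciferase substrate (30 min, RT) and read luminescence.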
Aryl hydrocarbon receptor (Homo sapiens), sequence (P35869 whole entry, looked up): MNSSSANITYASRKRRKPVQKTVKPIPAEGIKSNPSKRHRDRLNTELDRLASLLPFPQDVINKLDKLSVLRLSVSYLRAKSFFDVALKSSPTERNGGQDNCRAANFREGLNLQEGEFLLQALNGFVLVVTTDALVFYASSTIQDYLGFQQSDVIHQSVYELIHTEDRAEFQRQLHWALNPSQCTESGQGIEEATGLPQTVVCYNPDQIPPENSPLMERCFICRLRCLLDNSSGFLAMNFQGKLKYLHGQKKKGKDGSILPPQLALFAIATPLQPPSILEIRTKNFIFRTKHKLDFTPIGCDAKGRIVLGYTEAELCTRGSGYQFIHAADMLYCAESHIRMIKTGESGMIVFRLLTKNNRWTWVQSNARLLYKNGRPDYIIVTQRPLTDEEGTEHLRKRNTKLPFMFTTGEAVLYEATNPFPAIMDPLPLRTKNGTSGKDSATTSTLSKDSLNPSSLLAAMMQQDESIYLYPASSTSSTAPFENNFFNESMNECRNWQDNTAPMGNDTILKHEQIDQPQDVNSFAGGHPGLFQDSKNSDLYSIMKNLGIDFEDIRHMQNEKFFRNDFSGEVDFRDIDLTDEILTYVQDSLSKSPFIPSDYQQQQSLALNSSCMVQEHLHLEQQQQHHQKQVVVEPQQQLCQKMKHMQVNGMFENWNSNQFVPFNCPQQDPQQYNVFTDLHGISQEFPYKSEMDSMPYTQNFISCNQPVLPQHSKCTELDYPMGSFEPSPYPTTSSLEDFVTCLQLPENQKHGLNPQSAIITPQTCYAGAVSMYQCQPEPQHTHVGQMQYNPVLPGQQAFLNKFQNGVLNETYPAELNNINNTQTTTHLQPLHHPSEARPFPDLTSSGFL

Assay [9] in a line: qHTS assay to identify small molecule antagonists of the peroxisome proliferator-activated receptor gamma (PPARg) signaling pathway - cell viability counter screen (AID 743194). Further: nearly all actives have a fitted effect of over 55% in size. In a few lines:
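PPARg-UAS-bla HEK293H cells were plated, rested 5 h at 37 C, then treated with compounds plus rosiglitazone (50 nM final) for 17 h at 37 C; viability was then read by CellTiter-Glo luminescence after 30 min at room temperature.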

Assay [10] can be described thus: qHTS assay for small molecule agonists of the antioxidant response element (ARE) signaling pathway - cell viability counter screen (AID 743203; calls by dose curve; further: nearly all actives have a fitted effect of over 55% in size). The method, boiled down:
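Parallel cytotoxicity read-out for the ARE-bla screen: HepG2 reporter cells, 16 hrs with compounds, then CellTiter-Glo luminescence.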

Assay [11] is described as follows: qHTS assay for small molecule activators of the heat shock response signaling pathway (AID 743210; active means well fitted activation curve with a large enough effect in the signal ratio in the repeat runs, with a control signal flat, not every such curve was filed as active; the % refers to the signal ratio; further: series mostly up to about 63 µM). The method, boiled down: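 Heat shock element–beta-lactamase HeLa reporter cells; qHTS with compounds for 5 h at 37 C; detection by FRET substrate fluorescence after 2.5 h at RT.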
Assay [12] in a line: qHTS assay to identify small molecule antagonists of the estrogen receptor alpha (ER-alpha) signaling pathway using the BG1 cell line - cell viability counter screen (AID 743081).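 Further: compound given together with 17beta-estradiol as the ER stimulus; series mostly up to about 70 µM; nearly all actives have a fitted effect of over 45% in size.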
Assay [13] is described as follows: qHTS assay to identify small molecule that activate the aryl hydrocarbon receptor (AhR) signaling pathway - cell viability counter screen (AID 743086).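 Further: HepG2 liver cells carrying the AhR DRE luciferase reporter; series mostly up to about 70 µM; nearly all actives have a fitted effect of over 45% in size.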 The method, boiled down: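 HepG2-AhR-luc (HG2L7.5c1) cells, 4000/well, were preincubated 5 h at 37C, exposed to compound in qHTS format for 24 hr at 37C, then given CellTiter-Fluor for 30 min; viability was read as fluorescence in the reporter wells.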

In assay [14] the target is Peroxisome proliferator-activated receptor gamma (Homo sapiens) (UniProt P37231). The assay can be described thus: qHTS assay to identify small molecule agonists of the peroxisome proliferator-activated receptor gamma (PPARg) signaling pathway (AID 743094; active means well fitted activation curve with a large enough effect in the signal ratio in the repeat runs, not every such curve was filed as active; the % refers to the signal ratio). In a few lines:
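Fluorescence-based beta-lactamase readout in HEK293H PPARg UAS-bla cells after 17 h compound exposure (37C) and 1 h B/G FRET substrate incubation at room temperature.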

A short description of assay [15]: qHTS assay for small molecule agonists of the antioxidant response element (ARE) signaling pathway (AID 743202; active means well fitted activation curve with a large enough effect in the signal ratio in the repeat runs, not every such curve was filed as active; the % refers to the signal ratio). The method, boiled down:
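Following a 16 h, 37 C exposure of reporter HepG2 cells (ARE-driven beta-lactamase, 2,000 cells/well) to compounds, FRET substrate was applied for 2 h at room temperature and fluorescence intensity recorded.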

The target in assay [16] is Peroxisome proliferator-activated receptor gamma (Homo sapiens) (UniProt P37231). The assay can be described thus: qHTS assay to identify small molecule antagonists of the peroxisome proliferator-activated receptor gamma (PPARg) signaling pathway (AID 743191; calls by dose curve; further: nearly all actives have a fitted effect of over 30% in size; further: potency means the concentration at half of the fitted maximal effect). In a few lines: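 GeneBLAzer PPARg UAS-bla HEK293H cells carrying a UAS-driven beta-lactamase reporter were plated at 3000 cells/well, preincubated 5 h at 37C, then given compound for 17 h at 37C; LiveBLAzer B/G FRET substrate was read after 1 h at room temperature.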
Peroxisome proliferator-activated receptor gamma (Homo sapiens), sequence (P37231 whole entry, looked up): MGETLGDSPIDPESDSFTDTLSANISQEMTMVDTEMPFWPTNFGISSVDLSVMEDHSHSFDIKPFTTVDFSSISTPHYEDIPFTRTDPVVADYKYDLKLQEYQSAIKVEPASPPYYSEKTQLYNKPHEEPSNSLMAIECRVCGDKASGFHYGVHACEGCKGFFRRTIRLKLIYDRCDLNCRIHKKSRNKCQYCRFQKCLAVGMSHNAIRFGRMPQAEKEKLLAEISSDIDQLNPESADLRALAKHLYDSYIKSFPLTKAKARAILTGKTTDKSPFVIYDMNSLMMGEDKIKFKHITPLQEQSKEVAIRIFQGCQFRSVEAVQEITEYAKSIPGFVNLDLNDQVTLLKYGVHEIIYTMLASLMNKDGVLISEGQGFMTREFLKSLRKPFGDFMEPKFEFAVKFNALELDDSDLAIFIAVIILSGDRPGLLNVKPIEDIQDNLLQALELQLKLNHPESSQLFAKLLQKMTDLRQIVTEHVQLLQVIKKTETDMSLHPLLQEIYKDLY

Assay [17] in a line: qHTS assay for small molecule activators of the heat shock response signaling pathway - cell viability counter screen (AID 743209). Further: nearly all actives have a fitted effect of over 50% in size. In a few lines: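 To flag cytotoxic compounds, HSE-bla HeLa cells plated at 1500 cells/well were dosed for 5 h at 37 C, followed by the reporter FRET read and then CellTiter-Glo, with luminescence recorded 30 min after reagent addition.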
Assay [18] concerns the target Estrogen receptor (Homo sapiens) (UniProt P03372). The assay can be described thus: qHTS assay to identify small molecule antagonists of the estrogen receptor alpha (ER-alpha) signaling pathway (AID 743069; active means well fitted curve in the direction sought with a large enough effect in the signal ratio in the repeat runs, not every such curve was filed as active; the % refers to the signal ratio). In a few lines:
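A 17beta-estradiol challenge was applied right after compound transfer to ER-alpha-UAS-bla HEK293 cells previously kept in charcoal-stripped serum. Plates stood 18 hr at 37C and 5% CO2; fluorescence was read following 2 hr FRET substrate loading at room temperature.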

Assay [19] is described as follows: qHTS assay to identify small molecule antagonists of the thyroid receptor (TR) signaling pathway (AID 743065). The method, boiled down:
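GH3.TRE-Luc rat pituitary cells carrying two TR response elements driving luciferase were plated for 4 h, given compound plus 1 nM T3 (final), and incubated 23.5 h at 37 C. ONE-Glo luminescence measured reporter inhibition; CellTiter-Fluor fluorescence tracked cytotoxicity.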

Results filed as inconclusive are left out. Active and inactive are the calls of the source. Unless noted, the call rests on the fitted dose curve; in most records, active means well fitted curve in the direction sought with a large enough effect in the repeat runs; inconclusive means weak or mixed curves; inactive means no such curve, though single readings can be large; an effect the other way counts as inactive or inconclusive.

Estrogen receptor (Homo sapiens), sequence (P03372 whole entry, looked up): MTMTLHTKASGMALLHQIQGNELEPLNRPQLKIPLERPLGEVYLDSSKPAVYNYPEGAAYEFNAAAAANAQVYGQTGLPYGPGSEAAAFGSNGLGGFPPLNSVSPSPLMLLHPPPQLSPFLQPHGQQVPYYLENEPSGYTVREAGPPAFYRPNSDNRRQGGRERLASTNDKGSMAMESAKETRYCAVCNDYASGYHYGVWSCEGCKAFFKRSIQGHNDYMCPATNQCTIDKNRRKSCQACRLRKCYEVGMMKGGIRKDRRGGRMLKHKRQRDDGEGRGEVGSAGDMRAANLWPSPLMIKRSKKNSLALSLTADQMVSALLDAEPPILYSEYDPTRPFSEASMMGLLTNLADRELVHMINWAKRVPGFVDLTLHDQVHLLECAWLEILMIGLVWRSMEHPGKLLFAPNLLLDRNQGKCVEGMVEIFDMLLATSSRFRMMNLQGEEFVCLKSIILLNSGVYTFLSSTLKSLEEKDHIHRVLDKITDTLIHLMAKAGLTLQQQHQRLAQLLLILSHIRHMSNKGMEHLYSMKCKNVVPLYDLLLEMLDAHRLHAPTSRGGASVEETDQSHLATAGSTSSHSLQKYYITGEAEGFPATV

As for `CCn1nc(Cc2ccccc2)cc1C1CCN(C[C@H]2C[C@H](N(C)[C@@H](C(=O)O)C(C)C)C[C@@H]2c2cccc(F)c2)CC1`, the Potency in assay [1] was 27.3 µM (active). Also, the outcome in assay [2], in assay [3] and in assay [11] was inactive. Moreover, the Potency result (in assay [4]; in assay [5]; in assay [6]; with Aromatase (Homo sapiens); in assay [7]; in [8]) was “inactive” in each case. In addition, the Potency result in assay [9] and in assay [10] was “inactive” in each case.

`COc1ccc(/C=C/S(=O)(=O)NC(=O)c2ccc(C)cc2Cl)cc1`: the Potency entry (in assay [1]; in assay [12]; with Aromatase (Homo sapiens); in [7]; in assay [8]; in [13]) was “inactive” throughout. Besides, the Potency result in [14], in assay [9], in assay [15] and in assay [10] was “inactive” in each case. Further, the result in assay [11] was inactive.

Regarding `Nc1ccccc1Nc1ccccc1`, the Potency in [1] was 15.4 µM (active); in assay [8], 54.6 µM (active); in [16] it was 43.8 µM (active). Also, the compound was called inactive in assay [3] and in [17]. Also, the Potency entry in [12], in [13] and in [9] was “inactive” each time.

In the case of `Nc1ccc(F)cc1F`, the Potency result in [1], in assay [18], in assay [4], in [5], in assay [6] and in assay [12] was “inactive” throughout. In addition, the Potency result (in the assay with Aromatase (Homo sapiens); in assay [7]; in assay [13]; in assay [14]; in [16]; in [9]) was “inactive” throughout. Further, the Potency result in assay [15] and in assay [10] was “inactive” in each case. Besides, the result in [3], in assay [17] and in [11] was inactive.

For the compound `C/C(=C\C(C)CC(C)CC(C)C)C1CC(=O)OC1=O` (stereo not given), the Potency entry (in assay [1]; in [4]; in assay [5]; in assay [6]; in [12]; with Aromatase (Homo sapiens)) was “inactive” each time. Also, the Potency entry in assay [8], in [13], in assay [14], in assay [16], in assay [9] and in [10] was “inactive” in each case. Besides, the outcome in assay [2], in [3], in assay [17] and in assay [11] was inactive.

With `CC(C)=CCC[C@H](C)CCO`, the Potency entry in assay [19], in assay [18], in [4], in assay [5], in assay [6] and in assay [12] was “inactive” throughout. In addition, the Potency entry (in the assay with Aromatase (Homo sapiens); in assay [7]; in assay [8]; in [13]; in assay [14]; in assay [9]) was “inactive” in each case. Besides, the Potency result in assay [15] and in [10] was “inactive” throughout. The outcome in [2], in [3] and in [11] was inactive.

Take `C(/C=C/C=C/Nc1ccccc1)=Nc1ccccc1`: the Potency entry in assay [1], in assay [18], in assay [4], in [5], in assay [6] and in assay [12] was “inactive” throughout. Besides, the Potency result (with Aromatase (Homo sapiens); in assay [7]; in assay [13]; in assay [14]; in assay [9]; in assay [10]) was “inactive” throughout. Further, the compound was called inactive in assay [3], in assay [17] and in assay [11].

Consider `CCCOC(C)=O`, for which the Potency entry in assay [19], in assay [18], in assay [4], in assay [5], in [6] and in assay [12] was “inactive” throughout. The Potency entry (with Aromatase (Homo sapiens); in assay [7]; in [8]; in assay [13]; in assay [14]; in assay [16]) was “inactive” throughout. Besides, the Potency entry in [9] and in assay [15] was “inactive” each time. The compound was classed as inactive in [2], in [3], in [17] and in assay [11].

Turning to `CC1(C)C(=O)NC(=O)N1CO`, the Potency result (in assay [1]; in assay [18]; in [4]; in assay [6]; in assay [12]; with Aromatase (Homo sapiens)) was “inactive” throughout. The Potency entry in [7], in assay [8], in [13], in assay [14], in assay [16] and in [9] was “inactive” each time. In addition, the Potency entry in assay [10] is “inactive”. The compound was classed as inactive in assay [2], in [3] and in assay [11].
